Test results from PubChem BioAssay (NCI).
This is part of a sample that, as a whole, favours compounds with a hit. Of some 79,000 tested, about 15% had one in any assay. The source made the active and inactive calls. Rule as the data show it: active = growth inhibition above about 70%; inactive = the rest.

Assay: NCI Yeast Anticancer Drug Screen. Data for the rad18 strain (AID 177)
Settings: S. cerevisiae rad18 mutant growth inhibition, active compounds read high
Experimental: Growth inhibition of yeast strains with defined genetic alterations is measured as a screen for potential anti-cancer activity. Selected strains with alterations in DNA damage repair or cell cycle control were exposed to compounds and growth inhibition was measured relative to vehicle treated controls. The strain used in this assay is rad18

Measured: growth inhibition

O=Nc1cccnc1N=O
inactive: at 1.2 µM 35%
active: at 3.7 µM 86% | at 11.0 µM 94% | at 33.0 µM 98% | at 100.0 µM 98%

Nc1nc(Cl)c(Cl)c(Cl)n1
inactive: at 1.2 µM 1% | at 3.7 µM 5% | at 11.0 µM 19%
active: at 33.0 µM 77% | at 100.0 µM 99%

CCS(=O)(=O)c1ccc(/C=C/C=N/NC(=S)NCC(C)C)cc1
inactive: at 1.2 µM 6% | at 3.7 µM 2% | at 11.0 µM -1% | at 33.0 µM 5% | at 100.0 µM 9%

CNC1C(OC2C(OC3C(O)C(O)C(N=C(N)N)C(O)C3N=C(N)N)OC(C)C2(O)CO)OC(CO)C(O)C1O (stereo not given)
inactive: at 1.2 µM 1% | at 3.7 µM 10% | at 11.0 µM 5% | at 33.0 µM 35% | at 100.0 µM -12%

OC1CCCc2c1cc1ccc3cccc4ccc2c1c34 (stereo not given)
active: at 11.0 µM 99% | at 33.0 µM 98% | at 100.0 µM 92%
inactive: at 1.2 µM -11% | at 3.7 µM -3%

COc1ccc2sc3cccc(NCCN(C)C)c3c(=O)c2c1
inactive: at 1.2 µM 0% | at 3.7 µM 0% | at 11.0 µM 2% | at 33.0 µM 9% | at 100.0 µM 27%

NCCNc1ccc(NCCN)c2c1C(=O)c1c(O)ccc(O)c1C2=O
inactive: at 1.2 µM 4% | at 3.7 µM 18% | at 11.0 µM 8% | at 100.0 µM 61%
active: at 33.0 µM 85%

CC(=O)Oc1cc(-c2cc(OC(C)=O)c(OC(C)=O)c3ccccc23)c2ccccc2c1OC(C)=O
inactive: at 1.2 µM 1% | at 3.7 µM 6% | at 11.0 µM 10% | at 33.0 µM 26%
active: at 100.0 µM 90%
